According to ChEMBL document CHEMBL1961873, “Compounds: GSK PKIS; Assays: Nanosyn kinase panel” (2012):

Columns and labels:
[1] = molecular target: Death-associated protein kinase 1 (Homo sapiens) (UniProt P53355); conditions: at 1 µM;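 further: each value is a mean inhibition figure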
[2] = molecular target: T1, Serine/threonine-protein kinase DCLK2 (Homo sapiens) (UniProt Q8N568); conditions: at 0.1 µM
T1 sequence (whole entry): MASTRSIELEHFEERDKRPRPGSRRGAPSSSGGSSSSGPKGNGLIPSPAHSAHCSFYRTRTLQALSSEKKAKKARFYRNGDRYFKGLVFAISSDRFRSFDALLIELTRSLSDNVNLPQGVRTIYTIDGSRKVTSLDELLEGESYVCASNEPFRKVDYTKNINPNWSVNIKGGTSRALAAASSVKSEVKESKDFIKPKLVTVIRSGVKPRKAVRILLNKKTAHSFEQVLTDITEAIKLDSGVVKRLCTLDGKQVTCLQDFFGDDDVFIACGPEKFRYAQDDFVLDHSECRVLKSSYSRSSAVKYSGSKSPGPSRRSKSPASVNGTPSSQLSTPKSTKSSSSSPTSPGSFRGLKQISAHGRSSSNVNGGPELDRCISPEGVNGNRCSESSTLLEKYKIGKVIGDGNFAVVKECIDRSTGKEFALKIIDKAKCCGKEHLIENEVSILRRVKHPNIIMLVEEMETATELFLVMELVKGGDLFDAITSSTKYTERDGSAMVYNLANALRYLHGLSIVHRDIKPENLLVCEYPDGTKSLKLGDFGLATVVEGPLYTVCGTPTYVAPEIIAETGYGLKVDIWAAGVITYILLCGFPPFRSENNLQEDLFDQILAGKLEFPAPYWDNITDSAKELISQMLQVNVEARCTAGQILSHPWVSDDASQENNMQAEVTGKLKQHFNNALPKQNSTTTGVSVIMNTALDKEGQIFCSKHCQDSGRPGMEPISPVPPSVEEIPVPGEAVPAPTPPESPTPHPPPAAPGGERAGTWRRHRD

[3] = molecular target: T1, Serine/threonine-protein kinase DCLK2 (Homo sapiens); conditions: at 1 µM
[4] = molecular target: MAP kinase-activated protein kinase 2 (Homo sapiens) (UniProt P49137); conditions: at 0.1 µM
[5] = molecular target: MAP kinase-activated protein kinase 2 (Homo sapiens) (UniProt P49137); conditions: at 1 µM
[6] = molecular target: MAP kinase-activated protein kinase 3 (Homo sapiens) (UniProt Q16644); conditions: at 0.1 µM
[7] = molecular target: MAP kinase-activated protein kinase 3 (Homo sapiens) (UniProt Q16644); conditions: at 1 µM
[8] = molecular target: Serine/threonine-protein kinase MARK1 (Homo sapiens) (UniProt Q9P0L2); conditions: at 0.1 µM
[9] = molecular target: Serine/threonine-protein kinase MARK1 (Homo sapiens) (UniProt Q9P0L2); conditions: at 1 µM
[10] = molecular target: MAP/microtubule affinity-regulating kinase 3 (Homo sapiens) (UniProt P27448); conditions: at 0.1 µM
[11] = molecular target: MAP/microtubule affinity-regulating kinase 3 (Homo sapiens) (UniProt P27448); conditions: at 1 µM
[12] = molecular target: T2, MAP/microtubule affinity-regulating kinase 4 (Homo sapiens) (UniProt Q96L34); conditions: at 0.1 µM
T2 sequence (whole entry): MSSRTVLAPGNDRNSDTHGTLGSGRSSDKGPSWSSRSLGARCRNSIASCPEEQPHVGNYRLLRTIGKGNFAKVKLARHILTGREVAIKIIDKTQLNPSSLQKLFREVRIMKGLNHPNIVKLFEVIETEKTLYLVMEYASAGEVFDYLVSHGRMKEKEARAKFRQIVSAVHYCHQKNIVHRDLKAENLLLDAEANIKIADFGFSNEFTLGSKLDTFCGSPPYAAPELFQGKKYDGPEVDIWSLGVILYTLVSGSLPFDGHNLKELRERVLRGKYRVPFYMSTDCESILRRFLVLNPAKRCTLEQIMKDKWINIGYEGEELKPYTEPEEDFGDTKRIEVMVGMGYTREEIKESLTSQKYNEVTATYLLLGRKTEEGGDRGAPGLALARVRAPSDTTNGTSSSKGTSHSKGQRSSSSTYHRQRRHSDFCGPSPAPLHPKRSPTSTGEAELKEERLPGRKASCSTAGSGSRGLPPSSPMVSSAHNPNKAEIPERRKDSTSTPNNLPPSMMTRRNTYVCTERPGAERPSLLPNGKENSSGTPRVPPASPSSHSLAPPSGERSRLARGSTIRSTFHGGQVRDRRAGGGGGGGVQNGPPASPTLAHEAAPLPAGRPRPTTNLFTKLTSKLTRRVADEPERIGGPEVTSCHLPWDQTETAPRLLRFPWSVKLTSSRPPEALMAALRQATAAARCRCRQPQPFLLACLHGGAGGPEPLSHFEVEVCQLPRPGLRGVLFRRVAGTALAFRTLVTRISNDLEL

[13] = molecular target: T2, MAP/microtubule affinity-regulating kinase 4 (Homo sapiens); conditions: at 1 µM
[14] = molecular target: Maternal embryonic leucine zipper kinase (Homo sapiens) (UniProt Q14680); conditions: at 0.1 µM
[15] = molecular target: Maternal embryonic leucine zipper kinase (Homo sapiens) (UniProt Q14680); conditions: at 1 µM
[16] = molecular target: MAP kinase-interacting serine/threonine-protein kinase 1 (Homo sapiens) (UniProt Q9BUB5); conditions: at 0.1 µM
[17] = molecular target: MAP kinase-interacting serine/threonine-protein kinase 1 (Homo sapiens) (UniProt Q9BUB5); conditions: at 1 µM
[18] = molecular target: MAP kinase-interacting serine/threonine-protein kinase 2 (Homo sapiens) (UniProt Q9HBH9); conditions: at 0.1 µM
[19] = molecular target: MAP kinase-interacting serine/threonine-protein kinase 2 (Homo sapiens) (UniProt Q9HBH9); conditions: at 1 µM
[20] = molecular target: Serine/threonine-protein kinase MARK2 (Homo sapiens) (UniProt Q7KZI7); conditions: at 0.1 µM;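 further: mean percent inhibition of PAR-1Balpha kinase activity, reported from the GSK PKIS screen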
Chain of Serine/threonine-protein kinase MARK2 (Homo sapiens) (Q7KZI7 whole entry): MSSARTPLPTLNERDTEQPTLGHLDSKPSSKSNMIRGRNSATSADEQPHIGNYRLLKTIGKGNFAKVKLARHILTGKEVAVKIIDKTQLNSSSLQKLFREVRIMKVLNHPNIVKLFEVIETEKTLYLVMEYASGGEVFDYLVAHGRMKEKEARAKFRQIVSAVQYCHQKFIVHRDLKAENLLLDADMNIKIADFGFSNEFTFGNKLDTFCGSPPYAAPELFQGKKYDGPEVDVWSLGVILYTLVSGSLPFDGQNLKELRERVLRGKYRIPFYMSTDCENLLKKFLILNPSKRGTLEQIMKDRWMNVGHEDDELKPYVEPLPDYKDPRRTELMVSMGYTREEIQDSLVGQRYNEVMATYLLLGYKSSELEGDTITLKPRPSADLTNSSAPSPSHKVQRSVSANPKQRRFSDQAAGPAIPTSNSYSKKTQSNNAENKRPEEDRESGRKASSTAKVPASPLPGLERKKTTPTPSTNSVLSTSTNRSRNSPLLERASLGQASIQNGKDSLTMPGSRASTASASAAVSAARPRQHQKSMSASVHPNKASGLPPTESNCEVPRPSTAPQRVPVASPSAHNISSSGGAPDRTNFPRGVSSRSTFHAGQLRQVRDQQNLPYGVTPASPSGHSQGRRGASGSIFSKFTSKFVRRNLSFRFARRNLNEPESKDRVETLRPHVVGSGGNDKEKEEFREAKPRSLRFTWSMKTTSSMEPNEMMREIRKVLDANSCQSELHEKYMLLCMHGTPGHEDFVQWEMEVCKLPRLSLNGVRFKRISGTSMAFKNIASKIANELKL

Chain of MAP kinase-interacting serine/threonine-protein kinase 2 (Homo sapiens) (Q9HBH9 whole entry, looked up): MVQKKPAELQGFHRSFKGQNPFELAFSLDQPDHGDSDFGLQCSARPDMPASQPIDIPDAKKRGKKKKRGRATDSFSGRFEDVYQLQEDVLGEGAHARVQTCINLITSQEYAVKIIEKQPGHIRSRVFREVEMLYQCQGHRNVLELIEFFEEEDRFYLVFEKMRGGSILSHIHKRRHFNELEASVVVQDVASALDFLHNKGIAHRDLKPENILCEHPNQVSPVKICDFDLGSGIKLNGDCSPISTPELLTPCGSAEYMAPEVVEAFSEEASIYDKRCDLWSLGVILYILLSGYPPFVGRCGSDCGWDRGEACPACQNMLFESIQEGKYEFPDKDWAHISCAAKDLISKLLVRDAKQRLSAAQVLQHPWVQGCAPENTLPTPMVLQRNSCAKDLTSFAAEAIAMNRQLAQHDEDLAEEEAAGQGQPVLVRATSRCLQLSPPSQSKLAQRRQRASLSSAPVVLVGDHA
Chain of Serine/threonine-protein kinase MARK1 (Homo sapiens) (Q9P0L2 whole entry, looked up): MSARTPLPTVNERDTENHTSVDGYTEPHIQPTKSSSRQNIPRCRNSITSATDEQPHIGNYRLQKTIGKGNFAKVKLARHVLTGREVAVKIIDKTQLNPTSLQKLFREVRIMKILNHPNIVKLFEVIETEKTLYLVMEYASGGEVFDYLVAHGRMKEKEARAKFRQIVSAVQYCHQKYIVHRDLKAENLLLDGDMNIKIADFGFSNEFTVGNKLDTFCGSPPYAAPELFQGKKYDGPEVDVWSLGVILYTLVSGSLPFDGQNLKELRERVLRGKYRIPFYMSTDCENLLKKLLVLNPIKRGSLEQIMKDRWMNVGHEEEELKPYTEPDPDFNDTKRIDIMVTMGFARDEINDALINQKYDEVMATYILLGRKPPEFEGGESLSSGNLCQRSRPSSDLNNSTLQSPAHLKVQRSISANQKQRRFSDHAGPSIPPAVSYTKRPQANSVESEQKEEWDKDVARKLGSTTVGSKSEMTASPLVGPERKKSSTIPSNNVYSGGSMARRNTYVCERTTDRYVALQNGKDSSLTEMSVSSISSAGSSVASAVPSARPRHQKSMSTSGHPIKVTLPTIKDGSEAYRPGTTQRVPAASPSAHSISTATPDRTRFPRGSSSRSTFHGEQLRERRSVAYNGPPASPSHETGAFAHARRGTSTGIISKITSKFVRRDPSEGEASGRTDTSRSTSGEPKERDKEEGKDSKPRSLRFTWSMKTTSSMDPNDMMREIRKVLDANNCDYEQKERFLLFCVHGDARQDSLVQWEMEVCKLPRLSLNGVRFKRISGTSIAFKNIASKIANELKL
Chain of MAP kinase-interacting serine/threonine-protein kinase 1 (Homo sapiens) (Q9BUB5 whole entry, looked up): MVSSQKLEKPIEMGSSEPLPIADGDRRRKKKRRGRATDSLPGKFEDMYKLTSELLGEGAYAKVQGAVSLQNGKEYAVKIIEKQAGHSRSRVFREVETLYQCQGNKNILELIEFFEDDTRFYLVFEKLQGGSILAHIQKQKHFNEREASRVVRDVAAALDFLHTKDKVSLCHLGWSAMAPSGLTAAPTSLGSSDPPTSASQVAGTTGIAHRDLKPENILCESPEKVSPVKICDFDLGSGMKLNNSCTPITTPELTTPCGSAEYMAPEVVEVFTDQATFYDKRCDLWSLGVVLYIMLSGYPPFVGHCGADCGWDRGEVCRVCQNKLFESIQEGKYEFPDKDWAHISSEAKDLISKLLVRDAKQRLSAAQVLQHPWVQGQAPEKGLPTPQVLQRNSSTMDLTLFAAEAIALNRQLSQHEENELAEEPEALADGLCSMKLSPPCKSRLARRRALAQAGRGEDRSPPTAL
Chain of MAP kinase-activated protein kinase 2 (Homo sapiens) (P49137 whole entry, looked up): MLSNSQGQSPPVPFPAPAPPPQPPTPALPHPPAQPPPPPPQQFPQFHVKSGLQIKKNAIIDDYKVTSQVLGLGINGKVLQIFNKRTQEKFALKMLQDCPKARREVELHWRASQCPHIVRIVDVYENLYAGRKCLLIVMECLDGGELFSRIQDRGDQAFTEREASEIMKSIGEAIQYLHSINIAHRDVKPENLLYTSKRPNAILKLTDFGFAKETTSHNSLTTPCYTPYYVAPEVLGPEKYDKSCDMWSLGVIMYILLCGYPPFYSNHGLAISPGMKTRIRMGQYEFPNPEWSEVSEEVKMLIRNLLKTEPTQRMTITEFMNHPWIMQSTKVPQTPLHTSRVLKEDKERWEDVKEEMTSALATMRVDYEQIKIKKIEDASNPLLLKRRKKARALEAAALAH
Chain of MAP/microtubule affinity-regulating kinase 3 (Homo sapiens) (P27448 whole entry, looked up): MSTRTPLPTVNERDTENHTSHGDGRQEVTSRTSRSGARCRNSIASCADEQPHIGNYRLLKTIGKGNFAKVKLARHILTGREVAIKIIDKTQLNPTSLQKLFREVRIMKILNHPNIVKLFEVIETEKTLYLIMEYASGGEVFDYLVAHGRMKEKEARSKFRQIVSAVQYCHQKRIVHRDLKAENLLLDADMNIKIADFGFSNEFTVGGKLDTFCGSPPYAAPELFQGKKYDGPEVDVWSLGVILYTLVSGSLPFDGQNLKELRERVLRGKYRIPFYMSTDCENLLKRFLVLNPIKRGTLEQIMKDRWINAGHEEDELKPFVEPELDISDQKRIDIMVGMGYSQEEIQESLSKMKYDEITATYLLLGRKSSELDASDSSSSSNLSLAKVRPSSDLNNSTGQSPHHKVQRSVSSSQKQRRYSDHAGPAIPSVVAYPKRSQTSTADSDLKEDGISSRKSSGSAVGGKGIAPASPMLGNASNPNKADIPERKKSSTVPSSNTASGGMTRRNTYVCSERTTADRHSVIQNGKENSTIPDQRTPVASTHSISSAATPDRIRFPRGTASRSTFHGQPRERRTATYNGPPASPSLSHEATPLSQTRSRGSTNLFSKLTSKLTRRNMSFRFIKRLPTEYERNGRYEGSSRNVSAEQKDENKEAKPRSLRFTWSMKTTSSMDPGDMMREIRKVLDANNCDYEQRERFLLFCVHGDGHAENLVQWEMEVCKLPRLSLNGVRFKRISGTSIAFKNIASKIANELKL
Chain of MAP kinase-activated protein kinase 3 (Homo sapiens) (Q16644 whole entry, looked up): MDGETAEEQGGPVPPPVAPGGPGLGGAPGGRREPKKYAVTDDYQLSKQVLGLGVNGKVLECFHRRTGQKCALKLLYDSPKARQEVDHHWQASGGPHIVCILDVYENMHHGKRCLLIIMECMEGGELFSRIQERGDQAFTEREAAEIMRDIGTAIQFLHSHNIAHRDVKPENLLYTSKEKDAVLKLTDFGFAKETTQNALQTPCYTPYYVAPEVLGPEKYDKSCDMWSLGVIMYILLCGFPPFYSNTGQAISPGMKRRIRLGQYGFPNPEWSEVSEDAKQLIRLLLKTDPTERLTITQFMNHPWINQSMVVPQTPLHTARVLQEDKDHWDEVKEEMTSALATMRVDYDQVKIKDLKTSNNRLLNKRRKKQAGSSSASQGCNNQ
Chain of Maternal embryonic leucine zipper kinase (Homo sapiens) (Q14680 whole entry, looked up): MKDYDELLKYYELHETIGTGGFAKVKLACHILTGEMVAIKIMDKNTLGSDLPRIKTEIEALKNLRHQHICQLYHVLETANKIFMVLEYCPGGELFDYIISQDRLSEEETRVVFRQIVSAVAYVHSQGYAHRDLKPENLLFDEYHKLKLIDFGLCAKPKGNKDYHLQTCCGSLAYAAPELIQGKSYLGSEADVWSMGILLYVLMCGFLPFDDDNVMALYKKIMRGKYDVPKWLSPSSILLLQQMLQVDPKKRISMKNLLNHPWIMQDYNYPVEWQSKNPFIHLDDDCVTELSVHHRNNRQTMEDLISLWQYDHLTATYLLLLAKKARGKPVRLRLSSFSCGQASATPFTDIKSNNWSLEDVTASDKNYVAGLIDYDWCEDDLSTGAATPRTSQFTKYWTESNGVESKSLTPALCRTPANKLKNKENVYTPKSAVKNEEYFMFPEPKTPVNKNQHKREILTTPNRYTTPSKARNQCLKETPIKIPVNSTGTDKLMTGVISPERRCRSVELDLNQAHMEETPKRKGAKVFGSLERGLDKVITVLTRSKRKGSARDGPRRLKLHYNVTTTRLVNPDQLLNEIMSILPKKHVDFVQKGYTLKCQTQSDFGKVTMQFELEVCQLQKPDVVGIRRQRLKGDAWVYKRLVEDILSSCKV

SMILES | inhibition [1] | inhibition [2] | inhibition [3] | inhibition [4] | inhibition [5] | inhibition [6] | inhibition [7] | inhibition [8] | inhibition [9] | inhibition [10] | inhibition [11] | inhibition [12] | inhibition [13] | inhibition [14] | inhibition [15] | inhibition [16] | inhibition [17] | inhibition [18] | inhibition [19] | inhibition [20]
NC(=O)Cc1ccccc1Oc1nccc(-c2c(-c3ccc(F)cc3)ncn2C2CCNCC2)n1 | 4.92% | 0.97% | 0.45% | 0.74% | 0.89% | 13.4% | 28.7% | 2.13% | 4.3% | 9.03% | 5.15% | 1.54% | 1.97% | 1.5% | 5.18% | 1.93% | 1.72% | 0.62% | 0.77% | 1.48%
Cc1ccc(C(=O)NC2CCC2)cc1-c1ccc(C(=O)NCC2CC2)cc1 | 4.36% | 0.61% | 4.16% | 1.17% | 0.94% | 5.84% | 18.9% | 2.6% | 1.46% | 3.09% | 0.6% | 0.84% | 0.72% | 3.33% | 1.69% | 0.33% | 3.09% | 0.84% | 1.97% | 0.5%
NS(=O)(=O)c1ccc(N/N=C2\C(=O)Nc3ccc(C(=O)NCCCn4ccnc4)cc32)cc1 | 14.2% | 1.59% | 2.86% | 4.69% | 5.55% | 9.93% | 10.6% | 5.69% | 22.3% | 1.88% | 5.47% | 3.39% | 14.6% | 6.78% | 46.9% | 7.7% | 16.8% | 3.98% | 14.2% | 1.13%
COc1cc(N2CCN(C(C)C)CC2)ccc1Nc1nc(Nc2ccc(F)cc2C(=O)NC[C@@H](O)CO)c2cc[nH]c2n1 | 46.8% | 2.24% | -4.14% | 1.77% | 2.39% | 4.35% | 4.3% | 3.88% | 7.69% | 1.03% | 19.6% | 1.95% | 2.9% | 3.61% | 19.9% | 3.33% | 8.52% | 1.03% | 5.28% | 1.97%
NC(=O)c1cc(-c2ccc(F)cc2)cc(-c2ccncc2)c1N | 1.25% | -0.12% | -0.85% | 2.21% | 1.35% | 4.03% | 5.82% | 2.29% | 4.17% | 3.27% | -2.7% | 1.2% | 2.29% | 2.86% | 4.94% | 3.36% | 12.1% | 1.44% | 3.34% | 0.15%
Fc1ccc(-c2ncn(C3CCNCC3)c2-c2ccnc(Oc3ccc(F)c(F)c3)n2)cc1 | 2.08% | -3.27% | -1.37% | 1.11% | 0.66% | 18.5% | 31.3% | 2.93% | 4.99% | 3.47% | 12.2% | 3.57% | 4.5% | 7.73% | 7.03% | 2.05% | 3.06% | 1.28% | 1.04% | -0.25%
COc1cccc(-n2cnc3c(N/N=C/c4ccncc4)ncnc32)c1 | -2.81% | -3.07% | -0.03% | -0.39% | -0.48% | -0.9% | -2.07% | 1.01% | 6.09% | 1.08% | 3.88% | 0.84% | 4.83% | -1.92% | -4.7% | 0.43% | 16.5% | 3.13% | 13.7% | 0.99%
c1ccc(-c2n[nH]cc2-c2ccnc(-c3ccc(OCCN4CCOCC4)cc3)c2)nc1 | 1.17% | 4.23% | 4.29% | 0.95% | 0.98% | 0.91% | 8% | 4.58% | 4.86% | 7.18% | 5.45% | 4.57% | 5.04% | -1.03% | 3.77% | 4.82% | 2.74% | 3.62% | 2.02% | 4.23%
COc1ccc2cc(-c3c(-c4ccncc4)nc(-c4ccc(S(C)(=O)=O)cc4C)n3C)ccc2c1 | -3.68% | 0.26% | -1.72% | -0.32% | -1.32% | -1.15% | 1.63% | 3.38% | 4.84% | 1.58% | 2.48% | 2.52% | 1.32% | 6.13% | 9.41% | 2.6% | 6.69% | 1.75% | 3.34% | 0.73%
N#Cc1ccc(Oc2nccc(-c3c(-c4ccc(F)cc4)ncn3C3CCNCC3)n2)cc1 | -0.22% | 1.3% | 3.06% | 1.77% | 1.32% | 13.9% | 30.8% | 0.23% | 3.06% | 1.6% | 0.33% | 2.3% | 2.46% | 6.59% | 4.91% | 2.51% | 2.45% | -0.25% | -0.69% | -1.85%
C[C@@H](Oc1cc(-n2cnc3ccc(OCC4CCN(C)CC4)cc32)sc1C(N)=O)c1ccccc1Cl | 9.2% | 0.87% | 4.91% | 2.09% | 4.06% | 2.95% | 3.34% | 3.83% | 24.3% | 4.91% | 31.2% | 6.41% | 23.9% | 7.59% | 37.9% | 2.4% | 5.78% | 1.96% | 5.86% | 3.52%
COc1ccc2ncn(-c3cc(O[C@H](C)c4ccccc4Cl)c(C(N)=O)s3)c2c1 | 1.29% | -3.36% | -2.8% | 1.56% | 1.62% | 3.18% | 2.49% | 3.24% | 2.92% | 3.81% | 3.11% | 2.49% | 2.42% | 7.14% | 6.08% | 1.84% | 2.25% | 0.29% | 2.7% | -0.63%
COc1ccc2cc(-c3c(-c4ccncc4)nc(-c4ccc([S+](C)[O-])cc4C)n3C)ccc2c1 (stereo not given) | -9.4% | -1.12% | 5.6% | -3.43% | -3.96% | -6.68% | -5.38% | -1.01% | -1.81% | 0.61% | -1.9% | -0.17% | -0.24% | 0.29% | 0.51% | 5.22% | 10% | 0.98% | 3.96% | -1.24%
COc1cc(C)c(N(C)C(=O)CN(C)C)cc1Nc1nc(Nc2cccc(F)c2C(N)=O)c2cc[nH]c2n1 | 1.79% | -2.4% | -3.85% | -0.22% | 0.04% | 1.56% | 0.17% | 0.72% | 1.97% | 3.34% | 4.11% | 1.12% | 1.75% | -1.34% | 5.45% | -0.51% | 1.72% | -1.19% | -0.74% | 0.4%
CN(C)c1ccc2c(c1)/C(=C/Nc1ccc(S(N)(=O)=O)cc1)C(=O)N2 | 1.27% | 1.9% | 5.58% | 0.97% | 1.33% | 0.95% | -0.05% | 6.96% | 36.4% | 6.41% | 32.7% | 6.9% | 32.5% | 3.82% | 20.4% | 1.64% | 9.3% | 1.66% | 3.67% | 3.86%
